Source: PubChem (National Center for Advancing Translational Sciences (NCATS))
In the library only some 8% were active in any assay of this set; here they are far more common.
Lassa entry inh = qHTS for Inhibitors of binding or entry into cells for Lassa Virus; Lassa virus pseudotype entry inhibition, cell reporter; Potency, µM (top dose mostly 37.9 µM), for inactives: at the highest dose activity change, negative = inhibition, most hits filed as inhibitors; 300,000 tested, 1.2% active; AID 540256, 2011; calls by dose curve; tested in HEK293 cells; note: potency is the fitted concentration of half-maximal effect; % is set by controls: 0 for no effect and ±100 for the full control effect; nearly all actives have a fitted effect of over 50% in size
MARV entry inh = qHTS for inhibitors of binding or entry into cells for Marburg Virus; Marburg virus pseudotyped entry inhibition, cell reporter; Potency, µM (titrated, usually from 37.8 µM), without a hit: at the highest dose activity change, negative = inhibition, most hits filed as inhibitors; 300,000 tested, 1.8% active; AID 540276, 2011; calls by dose curve; tested in HEK293 cells; note: potency is the fitted concentration of half-maximal effect; % is set by controls: 0 for no effect and ±100 for the full control effect
HCMV antiviral = qHTS Assay for inhibitors of the human cytomegalovirus (HCMV). HFF cells, HCMV-luciferase reporter, 72 h; stronger effect = lower value. activity change, negative = inhibition, % at 57.5 µM. 410,000 tested, 4.5% active. AID 1259415, 2018; in the data active = activity change below about -60%; inconclusive = no clear call, values can overlap the other calls; inactive = above about -39%; note: % is set by controls: 0 for no effect and ±100 for the full control effect
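Two-dose cell screen: HFF monolayers treated with compounds and infected with luciferase-expressing HCMV at 1 PFU/cell, 72 h at 37C, then lysed for luciferase measurement.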
SARS PLP yeast = qHTS of Yeast-based Assay for SARS-CoV PLP; S. cerevisiae expressing SARS-CoV PLpro, growth rescue; Potency, µM (top dose mostly 32.9 µM), for the others: at the top dose activity, positive = growth rescue, most hits filed as activators; 330,000 tested, 0.19% active; AID 485353, 2010; calls by dose curve; note: potency is the fitted concentration of half-maximal effect; 0% is about no effect; nearly all actives have a fitted effect of over 55% in size
HCV inhibitor = qHTS Assay for Inhibitors of Hepatitis C Virus (HCV); Huh7.5.1 HCVcc-Cre infection, luciferase reporter, 44 h; Potency, µM (series often up to 41.8 µM), inactives show at the highest dose activity change, negative = inhibition, hits mostly inhibitors; 340,000 tested, 3.4% active; AID 651820, 2012; active = well fitted inhibition curve with a large enough effect; inconclusive = small, poorly fitted or top-dose-only effect, or another doubt; inactive = no such curve, though single readings can be large or run the other way; note: potency is the fitted concentration of half-maximal effect; % is set by controls: 0 for no effect and ±100 for the full control effect
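HCVcc-Cre virus at an moi near 0.5 was added right after compound to cells cultured 4 h from seeding (1,000 cells/well). Luciferase activity was determined 44 h later, 15 min after substrate addition at RT.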
FMDV inh = High Throughput Screening for Foot and Mouth Disease Virus Antivirals. FMDV antiviral cell-based qHTS. Potency, µM (highest dose often 57.9 µM), for the others: top-dose activity change, negative = inhibition, usual class: inhibitors. 410,000 tested, 1.2% active; calls by dose curve; tested in HEK293T cells; note: read-out not given here; potency is the fitted concentration of half-maximal effect; % is set by controls: 0 for no effect and ±100 for the full control effect; nearly all actives have a fitted effect of over 45% in size
Active calls of the source: *; ? = inconclusive; . = not tested or not shown; + = active, no number; ! = a repeat was not active; [ ] = another dose, or the depositor's remark.

SMILES	Lassa entry inh	MARV entry inh	HCMV antiviral	SARS PLP yeast	HCV inhibitor	FMDV inh
Cc1ccc(C)c(S(=O)(=O)N2[C@@H]3CC[C@@H](C3)[C@H]2c2nc3c(OCC4CCOCC4)cccc3[nH]2)c1	.	.	1	.	.	.
CC[C@H](C)[C@H](NC(=O)c1ccc(Cl)cc1)C(=O)OCC(=O)c1ccc2c(c1)NC(=O)CO2	?	?	-87*	0%	?	?
COc1ccc(OCc2cc(C(=O)NCCN3CCCC(O)C3)no2)c(Cl)c1 (stereo unspecified)	23%[46.1 µM]	-29%[46.1 µM]	47	-6%	?	-2%
Cc1ccc(N(CC(=O)NCc2ccco2)S(=O)(=O)c2ccccc2)cc1	-3%	-14%	-7	4%	-6%	23%
Cn1cc(-c2cc3c(Nc4ccc(OC(F)(F)F)cc4)nccc3[nH]2)cn1	.	.	-65*	.	.	.
Cc1cc(Br)c(OCc2ccc(C(=O)N/N=C/c3ccc[nH]3)cc2)c(Br)c1	.	.	+	-1%	-4%	?
O=[N+]([O-])c1ccc(S(=O)(=O)c2cccc(C(F)(F)F)c2)nc1	?	11µM*	.	.	?	18µM*
CCc1cc2c(cc3c(=O)n(CC(=O)N4CCN(c5ccccn5)CC4)nc(CC)n32)s1	-9%	?	-6	-4%	7.9µM*	.
CN(C)c1ccc(C=Nc2ccc(N(C)C)cc2)cc1	?	?	-72*	-27%	-4%	27%
O=C(COc1ccccc1)Nc1nc(-c2ccc(S(=O)(=O)N3CCOCC3)cc2)cs1	?	?	-38	-15%	?	14µM*
O=C(c1ccc(-c2ccc(Cl)cc2)o1)N1CCN(S(=O)(=O)c2cccs2)CC1	.	.	-61*	5%	?	-22%
COc1ccccc1/C=C/C(=O)Nc1cccc(S(=O)(=O)NC2=NCCCCC2)c1	?	11µM*	-15	0%	?	-10%
COC(=O)[C@@]1(Cc2ccc(F)cc2)[C@H]2c3cc(C(=O)N(C)C)n(Cc4ccc(OC)c(OC)c4)c3C[C@H]2CN1C(=O)c1ccccc1	?	?	18	6%	5%[8.37 µM]	-8%
Cc1ccc(N2CCN(c3ccc(C)cc3)C2c2cccnc2)cc1	?	?	4	-7%	?	.
O=C1C(=O)N(C(CCc2ccccc2)c2nnnn2Cc2ccccc2)c2ccccc21 (stereo unspecified)	.	.	38	.	.	.
CC(C)c1nnc(NC(=O)c2nc(S(=O)(=O)Cc3ccccc3)ncc2Cl)s1	?	?	-110*	1%	?	4.5µM*
Cc1cc(C)c(S(=O)(=O)/N=C2\C=C(Nc3ccc(C(=O)O)cc3)C(=O)c3ccccc32)c(C)c1	?	5.6µM*	-85*	-12%	?	?
Cc1ccc(NC(=O)NC2CC(=O)N(c3ccc4c(c3)OCCO4)C2)c(C)c1 (stereo unspecified)	0%	-5%[46.1 µM]	-39	-3%	10%	-6%
COc1ccc(C2=Nn3c([n+](C)c4ccccc43)SC2)cc1	.	.	-81*	2%	2.2µM*	?
CC(C)N(Cc1nc(-c2ccccc2)no1)C(=O)COc1ccccc1	.	.	-3	-1%	-10%	-2%
C[C@@]12CC(=O)C3=C(CCCC3=O)N1CCc1ccccc12	.	.	.	.	.	-11%
Cc1cccc(CNC(=O)c2cnn(-c3nccc(-c4cccs4)n3)c2C2CC2)n1	.	.	.	.	.	-8%
Cn1nc(-c2ccc(C(=O)O)cc2)c2ccccc2c1=O	2%	-2%	41	-2%	11%	-8%
CCC[C@H]1[C@H](N(C)Cc2ccccc2)CC[C@@]23CCCN2C(=O)CCC[C@@H]13	.	.	15	.	.	.
OC(COc1ccc2cc(Br)ccc2c1)CN1CCCC1 (stereo unspecified)	0%	8.2µM*	-6	-7%	4.5µM*	-7%
SMILES	Lassa entry inh	MARV entry inh	HCMV antiviral	SARS PLP yeast	HCV inhibitor	FMDV inh
COc1ccc(OC)c(CCNC(=O)c2cnn(-c3ccccc3)c2-n2cccc2)c1	-4%[46.1 µM]	?	-90*	.	.	0%
COc1ccc(COc2ccccc2C(=O)NCc2ccccc2)cc1F	?	?	-69*	3%	10µM*	?
COc1ccc(-c2nc3ccc(C)cn3c2Nc2ccc3c(c2)OCO3)cc1	20%[46.1 µM]	?	-106*	.	.	17%
Cc1ccc(NC(=O)CN(C)C(=O)C(c2ccccc2)c2ccccc2)cc1	1%	?	4	0%	?	-5%
CCCCNC(=O)c1nc(C2CCNCC2)oc1-c1cccc(C(F)(F)F)c1	.	.	2	.	.	-17%
COc1cc(C2Oc3ccccc3C=C2[N+](=O)[O-])cc(OC)c1OC (stereo unspecified)	.	.	-104*	-21%	?	13µM*
COc1ccc(C2=NN(C)C(=NCc3ccccc3)SC2)cc1	0%	1%	-13	2%	7.9µM*	19%
CCN1CCN(CCCNC(=O)c2ccc3c(c2)N(Cc2ccccc2)CCS3)CC1	.	.	-33	-3%	10µM*	-3%
c1ccc(CSc2nnc(-c3cccnc3)o2)cc1	18%	12%	-40	-14%	14%	51%
C#CCOc1ccc(C2C3=C(COC3=O)Nc3cc4c(cc32)OCO4)cc1OC (stereo unspecified)	?	?	-82*	-2%	-17%	-12%
Cc1cc(C)n(-c2nc(NCCC(C)C)c3c4c(sc3n2)COC(C)(C)C4)n1	9%	?	-96*	-7%	-5%	0%
CCN(Cc1ccccc1)S(=O)(=O)c1ccc(C(=O)N(CCCN(C)C)c2nc3cc(C)cc(C)c3s2)cc1	?	10µM*	-37	-7%	10µM*	-22%
COc1cc(/C=N/n2c(-c3ccc4c(c3)NC(=O)CO4)csc2=Nc2cccc(C)c2)ccc1O	23µM*	?	-96*	-1%	7.1µM*	?
CC1Sc2ccc(S(=O)(=O)N3CCC(C(=O)NCc4ccc(Cl)cc4)CC3)cc2NC1=O (stereo unspecified)	-46%[46.1 µM]	?	-26	-3%	?	?
CCN(CC)c1ccc(NC(=O)CN2C(=O)CSc3ncccc32)c(C)c1	.	.	-86*	6%	3.5µM*	?
CCCCC(=O)Nc1ccc2c(c1)oc1ccccc12	?	-1%	159	-46%	?	60%
O=C(Nc1ccc(CN2CCOCC2)cc1)c1cc2ccccc2o1	-9%	?	21	0%	35µM*	.
COc1ccc(C(=O)N2CCC3(CCCN(c4ccccc4)C3)CC2)cc1	.	.	.	.	.	-12%
CCOc1ccc(CCNC(=O)Cn2nc(-c3ccc(C)cc3)ccc2=O)cc1OCC	15%[46.1 µM]	.	?	.	.	-23%
O=C(/C(=C\c1ccccc1)c1nc2ccccc2[nH]1)c1ccc(Cl)cc1	?	?	-87*	-65%	?	?
COc1ccc(F)cc1S(=O)(=O)Nc1ccc2c(c1)CCCN2C(=O)c1cccs1	-8%[46.1 µM]	.	-75*	.	.	0%
COC(=O)c1cccc(Nc2nc(-c3ccncc3)nc3ccccc23)c1	?	?	26	-5%	?	-18%
